# Experimental data reported in PubChem BioAssay.
# A number with no mark means an inactive call. Active and inactive are the calls of the source.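 Rule for the calls: active = inhibition above the hit cutoff set in the earlier primary screen (cut at about 27% in these data); inactive = the rest.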
# Molecular target: Protein phosphatase methylesterase 1 (Homo sapiens) (UniProt Q9Y570)
# Assay: human PME-1 methylesterase inhibition confirmation – biochemical, fluorescence polarization, FP-Rh probe, triplicate (AID 2171);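 note: 0% = enzyme with DMSO and 100% = wells lacking PME-1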
# Conditions: recombinant PME-1, FP-Rh probe fluorescence polarization; at 5.9 µM; active compounds read high
# Protein phosphatase methylesterase 1 (Homo sapiens), sequence (Q9Y570 whole entry, looked up): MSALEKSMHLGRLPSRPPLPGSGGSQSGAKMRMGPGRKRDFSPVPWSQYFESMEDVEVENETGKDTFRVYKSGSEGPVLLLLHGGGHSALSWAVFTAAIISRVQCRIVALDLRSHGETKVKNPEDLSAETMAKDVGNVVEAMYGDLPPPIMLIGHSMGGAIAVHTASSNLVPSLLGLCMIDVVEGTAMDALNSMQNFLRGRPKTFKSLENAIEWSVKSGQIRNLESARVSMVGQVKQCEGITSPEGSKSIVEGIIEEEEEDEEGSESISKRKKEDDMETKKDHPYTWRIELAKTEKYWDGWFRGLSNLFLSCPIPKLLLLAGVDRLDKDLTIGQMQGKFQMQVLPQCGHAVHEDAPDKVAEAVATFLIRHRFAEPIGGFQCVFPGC
row,Structure (SMILES),inhibition
1,CCc1cccc2c(C(=O)COC(=O)c3ccc([N+](=O)[O-])s3)c[nH]c12,24.6%
2,O=C(O)c1cccc(-n2c(/C=C/c3ccc([N+](=O)[O-])cc3)nc3ccccc3c2=O)c1,24.3%
3,CC1=Nc2ccccc2/C1=C/c1sc(=N)n(-c2nccs2)c1O,40.4% (active)
4,O=C(N/N=C/c1sc(N2CCOCC2)nc1-c1ccccc1)c1ccccc1O,51.2% (active)
5,COc1cc(/C=N/NC(=O)c2cc3c(ccc4ccccc43)o2)cc(OC)c1O,29% (active)
6,COc1ccc(-c2nc(NC(=O)c3[nH]c(C)c(C(C)=O)c3C)sc2C)cc1,55% (active)
7,COc1ccc(C2CC(c3ccc(OC)c(OC)c3)=NN2S(C)(=O)=O)cc1 (stereo not given),22.9%
8,CCCCCCC(=O)Nc1nc(C)c(-c2csc(Nc3cc(OC)ccc3OC)n2)s1,65% (active)
9,CCCCCCn1c(=O)[nH]c2nc3cc(N)ccc3nc2c1=O,37.6% (active)
10,Cc1nc2ccccc2nc1N/N=C/c1ccc(O)cc1O,36.4% (active)
11,Cc1ccc2[nH]c3c(N4CCc5ccccc5C4)ncnc3c2c1,30.5% (active)
12,CCOC(=O)Cc1csc(NC(=O)c2sc3nc4ccc(C)cc4cc3c2N)n1,21%
13,Cc1ccc(S(=O)(=O)/N=C2/C=C(Sc3ncn[nH]3)C(=O)c3ccccc32)c(C)c1,49.6% (active)
14,COc1ccc(/C=c2\s/c(=C/C(=O)c3ccc(C)cc3)[nH]c2=O)c(OC)c1,18.9%
15,CCn1c(C)c(/C=N/Nc2nc3ccccc3s2)c2ccccc21,16.8%
